# Test results taken from the supplement of paper PMC9262897, “Low-cost anti-mycobacterial drug discovery using engineered E. coli” (Nature Communications, 2022).
# Where a name gives a salt, the structure may show the parent alone. ± gives the standard deviation of the averaged measurements.
# Experiments:
# Assay in all cases: growth (OD600 after 10 h); higher = more growth (less inhibition)
# [1] = system: E. coli TESEC Alr+ wild-type control; conditions: compound 0.1 mM; raw OD600 reference: median of DMSO wells 0.241, cell-free background 0.041
# Protocol: (§1)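 TESEC Mtb Alr E. coli, or the Alr+ wild-type control, in 384-well plates with Prestwick library compounds at 0.1 mM and 1% DMSO, across arabinose induction levels of 1E3 to 1E7 nM. Growth is read as OD600 after 10 h at 37 °C in triplicate biological replicates.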
# [2] = system: E. coli TESEC Mtb Alr; conditions: compound 0.1 mM
# Protocol: as §1
# [3] = system: E. coli TESEC Mtb Asd; conditions: compound 0.1 mM
# Protocol: (§2)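 TESEC E. coli strains in which the native enzyme is deleted and replaced by arabinose-inducible Mtb Asd, DapB, CysH or TrpD, each grown in its selective medium. Strains were screened against the Prestwick library at 0.1 mM and 1% DMSO in 384-well format at low and high arabinose induction. Growth is read as OD600 after 10 h in triplicate.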
# [4] = system: E. coli TESEC Mtb DapB; conditions: compound 0.1 mM
# Protocol: as §2
# [5] = system: E. coli TESEC Alr+ wild-type control; conditions: compound 0.1 mM; raw OD600 reference: median of DMSO wells 0.49, cell-free background 0.052
# Protocol: (§3)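 TESEC Mtb Alr E. coli (ΔaraC ΔtolC ΔentC Δalr ΔdadX, arabinose-inducible Mtb Alr) or the Alr+ wild-type control strain, grown in defined M9-fructose medium without D-alanine in 96-well plates with Prestwick library compounds at 0.1 mM and 1% DMSO. Low Alr induction is 0.1 µM arabinose and high induction is 10 mM arabinose.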
# [6] = system: E. coli TESEC Mtb Alr; conditions: compound 0.1 mM; remark: listed apart in the source
# Protocol: as §3
# [7] = arabinose 1000 nM, raw OD600 reference: median of DMSO wells 0.294, cell-free background 0.041
# [8] = arabinose 10000 nM, raw OD600 reference: median of DMSO wells 0.264, cell-free background 0.041
# [9] = arabinose 100000 nM, raw OD600 reference: median of DMSO wells 0.201, cell-free background 0.041
# [10] = arabinose 1000000 nM, raw OD600 reference: median of DMSO wells 0.193, cell-free background 0.041
# [11] = arabinose 10000000 nM, raw OD600 reference: median of DMSO wells 0.146, cell-free background 0.041
# [12] = arabinose induction (level): High, raw OD600 reference: median of DMSO wells 0.331, cell-free background 0.041
# [13] = arabinose induction (level): Low, raw OD600 reference: median of DMSO wells 0.417, cell-free background 0.041
# [14] = arabinose induction (level): High, raw OD600 reference: median of DMSO wells […], cell-free background 0.041
# [15] = arabinose induction (level): Low, raw OD600 reference: median of DMSO wells 0.227, cell-free background 0.041
# [16] = arabinose 100 nM, raw OD600 reference: median of DMSO wells 0.413, cell-free background 0.052
# [17] = arabinose 10000000 nM, raw OD600 reference: median of DMSO wells […], cell-free background 0.052
Structure (SMILES),growth [1],"growth [2, 7]","growth [2, 8]","growth [2, 9]","growth [2, 10]","growth [2, 11]","growth [3, 12]","growth [3, 13]","growth [4, 14]","growth [4, 15]",growth [5],"growth [6, 16]","growth [6, 17]"
Cc1cn([C@H]2C=C[C@@H](CO)O2)c(=O)[nH]c1=O [Stavudine],0.163 ± 0.01,0.285 ± 0.023,0.158 ± 0.017,0.121 ± 0.0031,0.119 ± 0.0013,0.181 ± 0.0073,0.157 ± 0.013,0.158 ± 0.0091,0.192 ± 0.015,0.178 ± 0.0066,0.512 ± 0.037,0.417 ± 0.011,0.218 ± 0.012
O=C(O)CCC(=O)Nc1ccc(S(=O)(=O)Nc2nccs2)cc1 [Succinylsulfathiazole],0.257 ± 0.0064,0.328 ± 0.017,0.264 ± 0.0094,0.21 ± 0.018,0.18 ± 0.0018,0.157 ± 0.0071,0.447 ± 0.027,0.432 ± 0.04,0.196 ± 0.024,0.258 ± 0.028,0.455 ± 0.037,0.4084 ± 0.0019,0.317 ± 0.014
Fc1ccc([C@@H]2CCNC[C@H]2COc2ccc3c(c2)OCO3)cc1 [Paroxetine Hydrochloride],0.178 ± 0.0068,0.172 ± 0.01,0.2021 ± 0.0013,0.129 ± 0.0033,0.05573 ± 0.00035,0.0552 ± 0.0014,0.133 ± 0.0029,0.176 ± 0.0037,0.172 ± 0.027,0.178 ± 0.0082,0.444 ± 0.026,0.384 ± 0.0066,0.134 ± 0.073
CC(CCc1ccccc1)NCC(O)c1ccc(O)c(C(N)=O)c1 (stereo not drawn) [Labetalol hydrochloride],0.191 ± 0.006,0.246 ± 0.015,0.24 ± 0.011,0.174 ± 0.011,0.1371 ± 0.0012,0.137 ± 0.0031,0.26 ± 0.015,0.407 ± 0.046,0.186 ± 0.0091,0.209 ± 0.017,0.467 ± 0.024,0.413 ± 0.0048,0.321 ± 0.016
COc1ccc([C@@H]2Sc3ccccc3N(CCN(C)C)C(=O)[C@@H]2OC(C)=O)cc1 [Diltiazem hydrochloride],0.184 ± 0.0078,0.239 ± 0.01,0.274 ± 0.014,0.175 ± 0.0049,0.139 ± 0.0028,0.139 ± 0.0037,0.248 ± 0.063,0.434 ± 0.098,0.184 ± 0.035,0.211 ± 0.056,0.476 ± 0.011,0.413 ± 0.0022,0.3 ± 0.013
CN(C/C=C/C#CC(C)(C)C)Cc1cccc2ccccc12 [Terbinafine],0.214 ± 0.0072,0.272 ± 0.0085,0.226 ± 0.025,0.177 ± 0.0062,0.085 ± 0.0043,0.174 ± 0.0062,0.296 ± 0.046,0.41 ± 0.037,0.182 ± 0.047,0.218 ± 0.03,0.358 ± 0.013,0.145 ± 0.035,0.0574 ± 0.0026
CN1CCCCC1CCN1c2ccccc2Sc2ccc([S+](C)[O-])cc21 (stereo not drawn) [Mesoridazine besylate],0.169 ± 0.0023,0.24 ± 0.012,0.266 ± 0.0092,0.225 ± 0.032,0.131 ± 0.0058,0.149 ± 0.005,0.204 ± 0.023,0.339 ± 0.091,0.191 ± 0.007,0.202 ± 0.027,0.568 ± 0.023,0.403 ± 0.0065,0.3 ± 0.02
O=C1c2c(O)cccc2Cc2cccc(O)c21 [Anthralin],0.161 ± 0.0039,0.159 ± 0.018,0.169 ± 0.017,0.205 ± 0.0082,0.151 ± 0.0087,0.182 ± 0.0047,0.22 ± 0.013,0.306 ± 0.13,0.246 ± 0.017,0.229 ± 0.051,0.339 ± 0.015,0.29 ± 0.034,0.239 ± 0.03
C#C[C@]1(O)CC[C@H]2[C@@H]3[C@H](C)CC4=C(CCC(=O)C4)[C@H]3CC[C@@]21C [Tibolone],0.141 ± 0.0097,0.162 ± 0.017,0.155 ± 0.031,0.15 ± 0.021,0.0695 ± 0.00095,0.148 ± 0.0066,0.167 ± 0.036,0.316 ± 0.047,0.17 ± 0.0045,0.172 ± 0.0081,0.393 ± 0.015,0.362 ± 0.046,0.137 ± 0.003
CC(C)(C)CC(C)(C)c1ccc(OCOCCOCCO)c(Cc2cc(C(C)(C)CC(C)(C)C)cc(Cc3cc(C(C)(C)CC(C)(C)C)ccc3OCOCCOCCO)c2OCOCCOCCO)c1 [Tyloxapol],0.341 ± 0.018,0.323 ± 0.0088,0.256 ± 0.0056,0.455 ± 0.027,0.171 ± 0.0031,0.261 ± 0.032,0.475 ± 0.018,0.509 ± 0.0063,0.217 ± 0.018,0.261 ± 0.033,0.4593 ± 0.0043,0.418 ± 0.016,0.4093 ± 0.0033
CCCCC1C(=O)N(c2ccccc2)N(c2ccc(O)cc2)C1=O (stereo not drawn) [Oxyphenbutazone],0.2 ± 0.01,0.255 ± 0.0043,0.262 ± 0.0047,0.211 ± 0.027,0.124 ± 0.0071,0.129 ± 0.004,0.366 ± 0.025,0.384 ± 0.047,0.204 ± 0.019,0.229 ± 0.044,0.436 ± 0.036,0.415 ± 0.0059,0.28 ± 0.0025
Nc1nc2[nH]cc(CCc3ccc(C(=O)N[C@@H](CCC(=O)O)C(=O)O)cc3)c2c(=O)[nH]1 [Pemetrexed disodium],0.258 ± 0.0062,0.303 ± 0.017,0.274 ± 0.019,0.218 ± 0.029,0.184 ± 0.0046,0.156 ± 0.0069,0.281 ± 0.0067,0.405 ± 0.063,0.19 ± 0.019,0.231 ± 0.013,0.56 ± 0.081,0.416 ± 0.013,0.32 ± 0.012
C[C@]12CCC(=O)C=C1C=C[C@@H]1[C@@H]2CC[C@@]2(C)[C@H]1CC[C@@]21CCC(=O)O1 [Canrenone],0.129 ± 0.0013,0.139 ± 0.0075,0.097 ± 0.0013,0.131 ± 0.0077,0.0738 ± 0.0044,0.126 ± 0.0083,0.217 ± 0.055,0.227 ± 0.042,0.139 ± 0.011,0.174 ± 0.0092,0.282 ± 0.014,0.363 ± 0.0069,0.144 ± 0.031
"CCN(CC)CCOc1ccc(C(=C(Cl)c2ccccc2)c2ccccc2)cc1 [Clomiphene citrate (Z,E)]",0.0417 ± 0.00081,0.04167 ± 0.00032,0.04553 ± 0.00029,0.0433 ± 0.0019,0.0493 ± 0.00052,0.0428 ± 0.00085,0.0496 ± 0.0019,0.0482 ± 0.00099,0.04853 ± 0.00015,0.0475 ± 0.00049,0.0537 ± 0.00085,0.0696 ± 0.034,0.0856 ± 0.015
Nc1cc(C(Cl)=C(Cl)Cl)c(S(N)(=O)=O)cc1S(N)(=O)=O [Clorsulon],0.224 ± 0.0038,0.278 ± 0.0056,0.269 ± 0.0061,0.214 ± 0.029,0.179 ± 0.0043,0.15 ± 0.0072,0.283 ± 0.025,0.3101 ± 0.0016,0.216 ± 0.014,0.248 ± 0.016,0.53 ± 0.0087,0.414 ± 0.011,0.335 ± 0.025
Nc1nc2c(ncn2COC(CO)CO)c(=O)[nH]1 [Ganciclovir],0.236 ± 0.0046,0.283 ± 0.0092,0.2718 ± 0.0013,0.202 ± 0.023,0.183 ± 0.003,0.136 ± 0.0066,0.314 ± 0.011,0.411 ± 0.019,0.21 ± 0.023,0.245 ± 0.013,0.473 ± 0.057,0.417 ± 0.016,0.365 ± 0.0063
